Source: PubChem BioAssay
GLP1R ag – qHTS of GLP-1 Receptor Agonists; 380,000 compounds, 0.007% hits; Glucagon-like peptide 1 receptor (Homo sapiens), P43220; Potency, µM (highest dose often 45.6 µM), most hits filed as activators; HEK293 GLP-1R CRE-luciferase, luminescence, 4-6 h; cells express a hypersensitive GLP-1R form
HEK293 tox – qHTS of GLP-1 Receptor Inverse Agonists: Cytotox Screen. HEK293 cAMP-luciferase reporter cells, luminescence, 24 h. Potency, µM (top dose mostly 38.3 µM), most hits filed as inhibitors. 410,000 compounds, 0.13% hits. AID 624418, 2012;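 further: loss of luciferase light is scored as toxicity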
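Here, cytotoxicity is scored as loss of luminescence. The MLSMR collection was tested on cells seeded in medium containing 10% Nu serum, with a 24 hr compound exposure preceded by 12 hours of culture.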
GLP1R inv ag – qHTS of GLP-1 Receptor Inverse Agonists (Inhibition Mode) | Potency, µM (top dose mostly 38.3 µM), most hits filed as inhibitors | HEK293 GLP-1R CRE-luciferase, luminescence, 24 h; GLP-1R form is constitutively active | 410,000 compounds, 1.6% hits | Glucagon-like peptide 1 receptor (Homo sapiens), P43220; further: nearly all actives have a fitted effect of over 55% in size
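qHTS in 1536-well format: reporter HEK293 cells expressing constitutive GLP-1R activity in DMEM + 10% Nu serum, 24 hr with compounds at 37 deg C, luminescence read after 12 min with detection reagent.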
TRPML1 inh – qHTS for Inhibitors of the Human Mucolipin Transient Receptor Potential 1 (TRPML1). Mucolipin-1 (Homo sapiens), Q9GZU1. TRPML1-inducible cells, Ca2+ dye fluorescence, FDSS; active compounds read low; inhibition of EC80 agonist-evoked calcium signal. activity change, negative = inhibition, % (concentration not given with the values). 390,000 compounds, 0.02% hits. AID 624415, 2012; in the data active means activity change below about -50%; inconclusive means between about -30% and that limit;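 further: stimulus is agonist 54-4 at its EC80 concentration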
Target sequence (Q9GZU1 whole entry, looked up): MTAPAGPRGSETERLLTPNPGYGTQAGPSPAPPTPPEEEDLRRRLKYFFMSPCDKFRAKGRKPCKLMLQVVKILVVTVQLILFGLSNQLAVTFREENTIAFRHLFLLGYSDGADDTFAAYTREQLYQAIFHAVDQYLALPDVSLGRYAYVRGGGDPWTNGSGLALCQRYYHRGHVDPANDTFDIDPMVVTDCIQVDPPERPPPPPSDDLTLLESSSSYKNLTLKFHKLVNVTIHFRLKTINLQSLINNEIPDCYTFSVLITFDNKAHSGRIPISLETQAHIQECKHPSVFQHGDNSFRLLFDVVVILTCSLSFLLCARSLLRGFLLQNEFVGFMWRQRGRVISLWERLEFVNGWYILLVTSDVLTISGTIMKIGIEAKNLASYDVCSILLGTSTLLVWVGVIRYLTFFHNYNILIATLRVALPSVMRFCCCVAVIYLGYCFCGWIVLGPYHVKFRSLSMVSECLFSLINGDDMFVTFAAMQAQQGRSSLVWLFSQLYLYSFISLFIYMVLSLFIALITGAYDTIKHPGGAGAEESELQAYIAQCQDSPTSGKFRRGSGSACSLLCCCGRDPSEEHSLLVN
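TRPML1-DL cells, Tet-induced overnight (~16 h, 37 °C) at 1,500 cells/well, were loaded with Ca8 no-wash dye plus quencher for 45-90 min at room temperature. Compounds were pinned during FDSS kinetic reading; agonist 54-4 at EC80 (4 uM final) then added.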
TRPML1 agonist – qHTS for Agonists of the Human Mucolipin Transient Receptor Potential 1 (TRPML1); AID 624414, 2012; activation, % (no concentration beside the values); TRPML1-expressing cells, Ca2+ dye fluorescence, FDSS; 410,000 compounds, 0.12% hits; Mucolipin-1 (Homo sapiens), Q9GZU1; in the data active means activation above about 50%; inconclusive means mostly about 30% to 49%
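Agonist activity was taken from a 110 s kinetic Ca2+ dye read on the FDSS after pinning compounds onto TRPML1-DL cells. The cells were seeded at 1,500/well with Tet inducer, incubated about 16 h, then dye-loaded at room temperature.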
A number is an active result; . = inactive; ? = inconclusive; / = no result given. Sampled rows, rich in hits. Any-hit rate of the full collection: about 1.8%. Unless noted, the call rests on the fitted dose curve; in most records, active means well fitted curve in the direction sought with a large enough effect; inconclusive means small, poorly fitted or top-dose-only effect, or another doubt; inactive means no such curve, though single readings can be large; an effect the other way counts as inactive or inconclusive.

SMILES	GLP1R ag	HEK293 tox	GLP1R inv ag	TRPML1 inh	TRPML1 agonist
N=C1S/C(=C\c2ccco2)C(=O)N1c1nccs1	.	.	1µM	.	.
COc1ccc2nc3c(cc2c1)c(NC(=O)c1cccs1)nn3CC(C)C	.	.	8.91µM	.	.
Nc1sc(Cc2ccccc2)cc1C(=O)c1c(-c2ccccc2)[nH]c2ccccc12	/	?	5.62µM	/	/
COc1cc(S(=O)(=O)O)c(C)cc1N=Nc1c(O)ccc2cc(S(=O)(=O)O)ccc12	/	/	/	/	.
CCOC(=O)c1ccc(NC(=S)N2CCN(C)CC2)cc1	.	.	.	.	.
Fc1ccc(Oc2nc(-c3ccccn3)nc3ccccc23)cc1	.	?	2.8µM	.	.
O=C(Nc1cccc(NC(=O)c2ccccc2Cl)c1)c1ccc(F)cc1	.	.	?	.	.
CCN(C(=O)CSc1nnnn1C)C1CCCCC1	.	.	.	.	.
CCCN1/C(=C2/SC(=S)N(CC)C2=O)C=Cc2ccccc21	.	?	?	.	.
CCC1=NN(C(=O)c2cccc([N+](=O)[O-])c2)C(O)(c2ccc(C)cc2)C1 (configuration not stated)	.	.	?	.	.
CCOC(=O)c1nn(-c2cccc(OC)c2)c(-c2ccccc2)c1C(=O)c1ccccc1	.	.	5.6µM	.	.
CN(Cc1cccc2ccccc12)C(=O)c1cc(COc2c(F)cccc2F)on1	.	.	10µM	.	.
Cc1nn2c3c(cnc2c1-c1ccc(Cl)cc1)C(=O)CC(c1ccc(C(C)C)cc1)C3 (configuration not stated)	.	.	.	.	.
Cc1ccc(CSc2nc3cccnc3n2Cc2ccc(C(=O)NCCc3cccs3)cc2)cc1	/	.	.	.	.
O=C(COCc1cc(-c2cccs2)on1)Nc1cccc(Cl)c1Cl	/	.	.	.	.
Cc1cc(N)c2cc(NC(=O)/C=C/c3ccccc3Cl)ccc2n1	.	.	11.2µM	.	.
O=S(=O)(NCc1ccc(Cl)cc1)c1ccc2[nH]c3c(c2c1)CCCC3	/	?	?	.	.
OCCN(CCO)CC(O)COc1ccc(C23CC4CC(CC(C4)C2)C3)cc1 (configuration not stated)	?	?	2.82µM	.	.
CC(C)(C)n1ncc2c(=O)n(Cc3cc(C(F)(F)F)ccc3Cl)cnc21	/	/	/	.	.
Cc1cc(-c2ccc(C(C)C)c(S(=O)(=O)N3CCOc4ccccc43)c2)on1	.	.	?	.	138.7
Cc1cccc(NC(=O)c2sc3nc(-c4cc5ccc(O)cc5oc4=O)[nH]c(=O)c3c2C)c1	/	.	.	?	112
Cc1cccc(C(=O)NCC(c2ccc3c(c2)OCO3)N2CCOCC2)c1 (configuration not stated)	/	.	.	.	.
Cc1ccc(N2C(=O)C(F)(F)C2c2ccccc2)cc1 (configuration not stated)	.	.	?	.	63
CCCCNC(=O)c1ccc(NS(=O)(=O)c2ccccc2)cc1	.	.	.	.	.
CCOC(=O)C(=O)Cc1nc(OCc2ccccc2)cc(OCc2ccccc2)n1	.	.	10µM	.	.
SMILES	GLP1R ag	HEK293 tox	GLP1R inv ag	TRPML1 inh	TRPML1 agonist
CN1C(=O)/C(=C2/C=Cc3ccccc3N2CCCS(=O)(=O)O)SC1=S	.	8.91µM	.	.	.
COc1ccccc1-c1sc2ccccc2c1-c1ccc2c(c1)OCO2	.	.	10µM	.	.
Cc1cccc2cc(C#N)c(NCCCNS(=O)(=O)c3ccc(Cl)cc3)nc12	.	.	10µM	.	.
Cc1ccc(C2=Nc3ccccc3N(CC(=O)Nc3ccccc3F)C(=O)C2)cc1C	/	.	?	.	.
Cc1cccc(NC(=O)C(c2ccccc2)N2Cc3ccccc3C2=O)c1C (configuration not stated)	/	.	?	.	.
Cc1ccc(OCC(=O)Nc2cccc(C(=O)OCc3cc(=O)n4nc(C)sc4n3)c2)cc1	/	.	.	.	.
Cc1cc(C)c(S(=O)(=O)NCC(c2ccc(N(C)C)cc2)N2CCc3ccccc32)c(C)c1 (configuration not stated)	/	.	2µM	.	.
CC(C)c1ccc(NC(=O)C(c2ccc3c(c2)OCO3)N2CCC3(CC2)OCCO3)cc1 (configuration not stated)	.	.	?	.	.
COc1ccccc1C(O)(c1ccccc1)C(CN1CCOCC1)c1ccccc1 (configuration not stated)	.	.	10µM	?	.
CCOc1ccc(N(C)S(=O)(=O)c2ccc(C)c(C(=O)NCCc3ccc(OC)cc3)c2)cc1	.	.	10µM	.	.
CC(=O)Oc1ccc(C(=O)Nc2cccc(C(=O)c3ccc(C)c(C)c3)c2)cc1	.	?	12.6µM	.	.
CC1(C)C(=O)N(OCc2ccccc2)C(C)(C)C(=O)N1OCc1ccccc1	.	.	10µM	.	.
COc1ccc(-c2noc(N3CCC(C(=O)N4CCN(c5cccc(OC)c5)CC4)CC3)n2)cc1	/	.	.	.	.
CCCCCCCCCC[n+]1ccc(/C=C/c2ccc(N(C)C)cc2)c2ccccc21	/	/	/	/	57
CC(=O)/C=N/Nc1ccccc1	.	.	.	.	.
COc1ccc(-n2c(=O)c3c4c(sc3n(Cc3cc(=O)n5c(C)cccc5n3)c2=O)CCC4)c(OC)c1	.	.	.	.	.
CCCC[C@@H]1CCCO[C@@](C(=O)NCc2ccccn2)(C(F)(F)F)C1	.	.	5.01µM	.	.
COc1ccc(S(=O)(=O)NCC(c2ccco2)S(=O)(=O)c2cccs2)cc1OC (configuration not stated)	/	.	.	.	.
CC(C)Cn1c(N)c(C(=O)COC(=O)c2ccc(Br)cc2)c(=O)n(C)c1=O	.	.	10µM	.	.
COC(=O)c1c(C)[nH]c(/C=N/Nc2ccccc2)c1C	.	.	10µM	.	.
O=C(Nc1ccccc1F)C(Cc1ccccc1)N1Cc2ccccc2C1=O (configuration not stated)	/	.	.	.	.
COc1ccc(CC(=O)N2CCc3cc(OC)c(OC)cc3C2COc2cc(C)cc(C)c2)cc1OC (configuration not stated)	.	.	.	.	.
Cc1ccccc1NC(=O)N1CCC(C(=O)c2ccc(F)cc2)CC1	.	.	?	.	.
CCCN1CNc2c(c(=O)[nH]c(=S)n2CCc2ccc(Cl)cc2Cl)C1	/	/	/	/	.
COc1ccc(N2CCN(C(=O)c3ccc4c(c3)CCN4S(=O)(=O)c3ccccc3)CC2)cc1	.	.	?	.	.
N#C/C(=C\c1ccc(N2CCCCC2)o1)C(=O)Nc1cccc(Br)c1	.	?	.	?	118.8
